# The whole screen tested about 85,000 compounds, of which about 440 (0.52%) showed an effect of 50% or more. The sample as a whole holds a higher share of strong results than the screen did.
# Test: In vitro enzyme assay to detect hydrolysis of chlorophenol red-beta-D-[…] directly proportional to the number of Toxoplasma stably expressing beta-galactosidase
# Format: functional, organism-based, Toxoplasma gondii
# Set-up: scale not given: in the data most compounds retested in dose-response had high values
Structure (SMILES),Percent Effect (50 µM),Percent Effect (10 µM)
Cc1ccccc1C1(O)CCN(Cc2ncc[nH]2)C1 (stereo not drawn),-4.711%,–
CCCc1nc(Nc2cccc(C(N)=O)c2)c2c(n1)c(C)nn2CC,–,20.54%
Cc1ccc(F)c(NC(=O)N2CCOCC2CO)c1 (stereo not drawn),2.099%,–
Cc1cccc(OCCN2CCN(Cc3noc(C)n3)CC2)c1,–,-13.55%
O=C(O)C(F)(F)F.O=C([C@H]1CN(Cc2ccc(F)cc2)C[C@H]2OCC[C@@H]12)N1CCCO1,–,0.4926%
CC(C)NC(=O)c1ccc(N2CCCCC2=O)cc1,19.08%,–
Cc1nccc(CNc2ncc(C(N)=O)cc2Cl)n1,-11.46%,–
Cc1cc(C)n(CC2CCCN2CCCS(N)(=O)=O)n1 (stereo not drawn),–,-7.895%
CCC(C)Oc1ccc(CNCCc2c[nH]cn2)cc1Cl (stereo not drawn),–,81.15%
CCCc1nc(N2CCCC(C)C2)c2c(n1)c(C)nn2CC (stereo not drawn),–,19%
CCC(=O)N1CCCN(C(=O)C(N)C(C)(C)C)CC1 (stereo not drawn),9.824%,–
COCCCNc1cc(C)nn2cnnc12,–,36.97%
Cc1noc(C)c1CCCNC(=O)Nc1ccc2c(c1)CC(=O)N2,–,-25.73%
CCn1nc(C)c2nc(C(C)C)nc(NCC(C)C)c21,–,49.36%
O=C(NCc1cccnc1)c1cn(CCc2ccccc2)nn1,–,7.216%
Cc1ccc(F)cc1S(=O)(=O)N1CCN[C@H](C)C1,-0.3006%,–
Cc1cc(CNC(=O)CCCN2CCCCC2)ccn1,-5.389%,–
CN(C)CC1CN(Cc2nc(-c3ccccn3)no2)CCO1 (stereo not drawn),–,86.82%
Cc1ccc(C(CCNCCCN(C)C)C2CCOC(C)(C)C2)cc1.O=C(O)C(=O)O (stereo not drawn),–,86.28%
CNc1ncc(C(=O)N2CCCC(Cc3ccccc3OC)C2)s1 (stereo not drawn),–,65.23%
Cc1ccc(F)cc1C(=O)NC1CCCNC1 (stereo not drawn),83.09%,–
O=C(NCCCNCc1ccccc1)c1ccco1,-4.419%,–
CN1N=C(C(=O)NC2CCCc3occc32)CCC1=O (stereo not drawn),1.103%,–
CC1(C)CNCCC(=O)C1,-1.716%,–
C1CC(C2CCOC2)CCN1 (stereo not drawn),0.8119%,–
CC(C)OCCN1CCC(O)CC1,2.889%,–

Structure (SMILES),Percent Effect (50 µM),Percent Effect (10 µM)
CCn1c(NCc2ccc(OC)cc2)nc2c(C)nn(C)c2c1=O,–,69.56%
Cc1nn(C)cc1C(C)NC(=O)CNc1ccccc1 (stereo not drawn),-0.7115%,–
CN(CCN1CCCC1=O)C(=O)c1ncccc1Br,-6.361%,–
Cn1ccnc1SCC(=O)Nc1cccnc1,-23.51%,–
O=C(CCCNC(=O)C1CCCO1)Nc1ccc(Cl)cc1 (stereo not drawn),–,23.23%
O[C@@H]1CN(c2nc3ccccc3o2)CC[C@H]1c1ccc2c(c1)OCO2,–,30.32%
CCO[C@H]1CN(C)C[C@@H]1NC(=O)c1cnc(CC)nc1,7.652%,–
CC(=O)NCCNC(=O)c1cc(Cl)c(Cl)n1C,-20.76%,–
CCCn1c(N2CCCC(C)C2)nc2c(C)nn(C)c2c1=O (stereo not drawn),–,58.79%
Cc1cc(C(=O)N2CCN(c3nc4c(C(C)C)cccc4s3)CC2)no1,–,14.68%
COC(=O)Nc1nc2c(s1)CN(C(=O)NCc1cccs1)CC2,–,1.645%
Cc1cc(=O)cc(C(=O)NCCC(C)n2ccnc2)o1 (stereo not drawn),85.97%,–
OC1(CNCCCn2cc(Cl)cn2)CCCNC1 (stereo not drawn),-11.83%,–
Cc1c(N)cnn1C1CCOCC1,-9.55%,–
Cc1nnc2n1CCC(NC(=O)c1cnccn1)CC2 (stereo not drawn),2.489%,–
CCS(=O)(=O)N1CCC(NC(=O)c2ccc(Cl)o2)CC1,-2.927%,–
CC1CCN(CCNC(=O)Nc2ncnn2C)CC1,93.89%,–
CC(C)(C(=O)N1CC[C@@H](O)C1)c1ccccc1,-3.951%,–
Oc1cc(C2CCCCN2Cc2cccs2)nc(-c2ccccn2)n1 (stereo not drawn),–,91.06%
CN(C1CCCCC1)S(=O)(=O)N1CCNCC1,5.411%,–
Cc1cc(F)ccc1S(=O)(=O)N1C[C@H](C2CC2)[C@@H](N)C1,8.476%,–
COc1ccc2[nH]cc(-c3ccnc(N4CCC(C)CC4)n3)c2c1,–,11.49%
COc1ccccc1CC1CCCN(C(=O)c2cc[nH]n2)C1 (stereo not drawn),–,4.307%
CCS(=O)(=O)NCCCN(C)C1CCSC1 (stereo not drawn),-2.223%,–
CNc1ncc2c(n1)CN(C1CCCC1)C2=O,–,52.32%
CC(C)(C(=O)N1CCC(N)CC1)c1cccc(F)c1,80.98%,–

Structure (SMILES),Percent Effect (50 µM),Percent Effect (10 µM)
CC(C)n1nc2c(cc1=O)CN(c1ncnc3ccsc13)CC2,–,9.432%
COCCN1CCC(c2ccn[nH]2)CC1,-6.586%,–
Nc1ncc2c(n1)CN(C1CCCC1)C2=O,–,17.83%
CSCC(CCO)NC(=O)c1cc(F)ccc1O (stereo not drawn),96.99%,–
O=C(CCCNC(=O)C1CC1)Nc1cnn(-c2ccccc2Cl)c1,–,12.28%
COc1c(C(=O)NCc2cnn(C)c2C)nnn1Cc1ccccc1,–,65.52%
CSCc1ccc(C(=O)N(C)Cc2cnccn2)o1,98.35%,–
COc1ccc(N2CCCN(CC(=O)N3CCNC(=O)C3)CC2)cc1,–,-0.2401%
CN(C)CCNCC1CCOC(C)(C)C1 (stereo not drawn),–,12.77%
CNCC1CCS(=O)(=O)C1 (stereo not drawn),7.416%,–
Cc1cc2c(cc1S(=O)(=O)N1CCCC(N)C1)OCO2 (stereo not drawn),6.23%,–
COCc1nc(C2CCN(S(C)(=O)=O)C2)no1 (stereo not drawn),-61%,–
OCC1CCN(Cc2ccccc2)CC1,-5.201%,–
CC(C)c1cc(NC(=O)c2ccncc2)[nH]n1,–,64.12%
CCNC(=O)CN1CCN(Cc2cccnc2N)CC1,3.908%,–
Clc1ccccc1C1(c2ccnc(-c3ccncc3)n2)CCNCC1,–,16.95%
CC(OCCCNC(=O)c1cccnc1O)c1ccccc1 (stereo not drawn),–,39.02%
CC(C#N)CSc1ccccc1NCC(=O)NC1CCCCC1 (stereo not drawn),–,-5.31%
CCN(CCCN1CCCC1)C(=O)c1cc[nH]n1,-7.801%,–
CC(C)(C)OC(=O)NCc1cc(C(N)=O)co1,-10.17%,–
Cn1nccc1C(N)=O,-25%,–
CCC(C)CS(=O)(=O)Nc1ccc(F)c(C(N)=O)c1 (stereo not drawn),12.83%,–
Cn1cc(CN)c(C(F)(F)F)n1,98.21%,–
O=C(NCc1cccc(Cl)c1)c1cnns1,-15.41%,–
CNc1oc(-c2ccc(S(=O)(=O)N(C)C)o2)nc1C#N,–,44.93%
NCC(c1ccc(Cl)cc1)N1CCc2sccc2C1 (stereo not drawn),–,32.54%

# From ChEMBL document CHEMBL3988442, “University of Dundee, Small-Polar-MMV Screening Library” (2021)
